Experimental data reported in PubChem BioAssay.
For part of these data: Potency and affinity values are given separately. Calls of active or inactive are those of the source. Unless noted, how the calls were made is not given here.

Key:
[1] = antimalarial activity against Dd2 strain (AID 2302;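 active means growth inhibition above 50% at the single 2 µM test dose, taken to imply half-maximal potency below 2 µM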;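 further: 0% = DMSO untreated growth and 100% = chloroquine plus artemisinin killed control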); conditions: P. falciparum Dd2 in RBCs, LDH growth readout, 72 h; at 2 µM; hits give high values
[2] = human hepatoma cell viability loss – ATP luminescence, cytotoxicity control for P. falciparum antimalarial project, primary screen (AID 2303;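 active means inhibition above 50%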;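 further: 0% = DMSO wells and 100% = digitonin-killed cells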); conditions: HepG2 viability, 24-48 h, at 10 µM, hits give high values
[3] = molecular target: L-lactate dehydrogenase (Plasmodium falciparum (isolate CDC / Honduras)) (UniProt Q27743); experiment: PfLDH activity inhibition – cell lysate, 3D7 strain, counter-screen for P. falciparum growth inhibition project (AID 2304);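 further: 0% = vehicle and 100% = reference inhibitor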; conditions: P. falciparum 3D7 crude extract, LDH APAD/NBT absorbance; at 2 µM; hits give high values
Sequence of L-lactate dehydrogenase (Plasmodium falciparum (isolate CDC / Honduras)) (Q27743 whole entry, looked up): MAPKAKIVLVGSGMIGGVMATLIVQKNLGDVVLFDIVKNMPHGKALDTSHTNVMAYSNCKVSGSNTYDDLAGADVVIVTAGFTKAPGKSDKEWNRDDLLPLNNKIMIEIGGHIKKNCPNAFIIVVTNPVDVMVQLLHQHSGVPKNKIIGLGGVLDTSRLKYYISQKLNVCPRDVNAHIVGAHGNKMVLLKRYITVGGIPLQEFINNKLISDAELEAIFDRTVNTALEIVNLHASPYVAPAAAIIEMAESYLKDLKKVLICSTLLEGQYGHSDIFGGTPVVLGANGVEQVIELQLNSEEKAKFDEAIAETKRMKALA

[4] = inhibition of 3D7 malaria parasite growth – strain 3D7 (AID 2306);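 further: 0% = DMSO wells and 100% = chloroquine plus artemisinin control wells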; conditions: P. falciparum 3D7 erythrocytic growth, LDH absorbance, 72 h; at 2 µM; hits give high values
[5] = molecular target: Calcium-dependent protein kinase 1 (Plasmodium falciparum (isolate 3D7)) (UniProt P62344); experiment: PfCDPK1 kinase inhibitors, biochemical, TCAMS library (AID 1159585; cut-off not given, nearly all actives have IC50 up to about 0.98 µM;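 further: inhibitors leave more ATP so luminescence rises with inhibition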); conditions: recombinant PfCDPK1, Kinase-Glo ATP depletion luminescence
Sequence of Calcium-dependent protein kinase 1 (Plasmodium falciparum (isolate 3D7)) (P62344 whole entry, looked up): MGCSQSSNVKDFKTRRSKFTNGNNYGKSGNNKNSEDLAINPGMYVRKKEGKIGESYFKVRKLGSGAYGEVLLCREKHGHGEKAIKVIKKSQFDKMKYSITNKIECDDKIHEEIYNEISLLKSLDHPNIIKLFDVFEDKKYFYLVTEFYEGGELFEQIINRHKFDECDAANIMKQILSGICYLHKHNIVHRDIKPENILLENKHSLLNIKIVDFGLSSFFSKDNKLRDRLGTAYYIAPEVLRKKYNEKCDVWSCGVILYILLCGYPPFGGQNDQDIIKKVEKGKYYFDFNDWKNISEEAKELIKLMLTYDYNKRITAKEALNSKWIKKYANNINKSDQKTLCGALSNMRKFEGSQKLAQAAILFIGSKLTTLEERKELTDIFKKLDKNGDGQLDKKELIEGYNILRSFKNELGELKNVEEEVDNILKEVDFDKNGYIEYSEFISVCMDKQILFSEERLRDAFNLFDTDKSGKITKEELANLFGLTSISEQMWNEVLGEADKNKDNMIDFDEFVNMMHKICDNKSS

[6] = molecular target: Plasmodium falciparum protein kinase 6 (PK6, PF3D7_1337100) (UniProt Q8IDW1); experiment: PfPK6 kinase inhibitors, biochemical, TCAMS library (AID 1159586); conditions: recombinant PfPK6, Kinase-Glo ATP depletion luminescence
Sequence of Plasmodium falciparum protein kinase 6 (PK6, PF3D7_1337100) (Q8IDW1 1-305): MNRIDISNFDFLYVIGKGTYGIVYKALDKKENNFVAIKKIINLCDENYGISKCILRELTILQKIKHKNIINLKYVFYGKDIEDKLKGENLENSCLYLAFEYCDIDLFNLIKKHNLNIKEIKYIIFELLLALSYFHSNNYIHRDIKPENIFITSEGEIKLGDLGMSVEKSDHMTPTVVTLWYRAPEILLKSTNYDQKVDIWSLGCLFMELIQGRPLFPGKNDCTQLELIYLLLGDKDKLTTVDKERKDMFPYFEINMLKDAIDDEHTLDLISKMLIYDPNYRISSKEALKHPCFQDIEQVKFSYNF

[7] = molecular target: Protein kinase 7 (PK7), Plasmodium falciparum 3D7 (PF3D7_0213400) (UniProt Q7YTF7); experiment: inhibition of Plasmodium PK7 catalytic activity – biochemical, TCAMS antimalarial set, Kinase-Glo luminescence (AID 1159587); conditions: recombinant PfPK7, Kinase-Glo ATP depletion luminescence
Sequence of Protein kinase 7 (PK7), Plasmodium falciparum 3D7 (PF3D7_0213400) (Q7YTF7 1-343): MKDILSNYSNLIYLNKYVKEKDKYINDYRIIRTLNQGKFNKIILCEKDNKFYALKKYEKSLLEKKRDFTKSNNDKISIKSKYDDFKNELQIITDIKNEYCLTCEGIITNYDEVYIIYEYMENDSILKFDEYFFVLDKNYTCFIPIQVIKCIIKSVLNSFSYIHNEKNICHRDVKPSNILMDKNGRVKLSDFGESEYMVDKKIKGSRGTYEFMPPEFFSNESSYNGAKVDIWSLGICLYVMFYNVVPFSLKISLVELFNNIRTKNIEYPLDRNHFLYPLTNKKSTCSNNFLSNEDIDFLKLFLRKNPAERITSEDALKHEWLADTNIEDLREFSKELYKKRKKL

[8] = molecular target: Calcium-dependent protein kinase 4 (Plasmodium falciparum (isolate 3D7)) (UniProt Q8IBS5); experiment: PfCDPK4 kinase inhibitors, biochemical, TCAMS library (AID 1159588; cut-off not given, nearly all actives have IC50 up to about 0.91 µM); conditions: recombinant PfCDPK4, Kinase-Glo ATP depletion luminescence
Sequence of Calcium-dependent protein kinase 4 (Plasmodium falciparum (isolate 3D7)) (Q8IBS5 whole entry, looked up): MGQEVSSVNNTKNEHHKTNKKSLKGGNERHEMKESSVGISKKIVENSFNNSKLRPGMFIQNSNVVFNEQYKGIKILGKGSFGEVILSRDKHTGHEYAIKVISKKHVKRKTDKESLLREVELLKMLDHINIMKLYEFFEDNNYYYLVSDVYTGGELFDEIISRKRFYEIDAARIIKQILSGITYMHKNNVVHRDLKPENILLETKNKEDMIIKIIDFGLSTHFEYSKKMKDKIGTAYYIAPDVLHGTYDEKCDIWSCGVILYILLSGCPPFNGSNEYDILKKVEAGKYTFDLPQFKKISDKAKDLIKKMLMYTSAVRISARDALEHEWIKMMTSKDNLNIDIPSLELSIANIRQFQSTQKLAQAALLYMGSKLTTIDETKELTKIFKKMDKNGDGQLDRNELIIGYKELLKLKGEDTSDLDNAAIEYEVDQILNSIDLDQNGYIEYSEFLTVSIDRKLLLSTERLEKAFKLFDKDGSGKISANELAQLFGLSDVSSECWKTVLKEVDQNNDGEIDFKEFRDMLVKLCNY

CCC(C)NS(=O)(=O)c1ccc2nc(Nc3ccc(C)c(Cl)c3)n([C@H](C)C(C)(C)C)c2c1 (stereo partly drawn)
active: growth inhibition [1] 100% | growth inhibition [4] 98%
inactive: inhibition [2] 8% | inhibition [3] -5% | outcome [5] | outcome [6] | outcome [7] | outcome [8]

Cc1ccc2nc(/N=C(\N)NC(=O)NC3CCCCC3)nc(C)c2c1
inactive: inhibition [2] 8% | inhibition [3] 0% | outcome [5] | outcome [6] | outcome [7] | outcome [8]
active: growth inhibition [1] 94% | growth inhibition [4] 99%

COCCNCc1ccc(-c2ccc3c(Nc4ccc(F)cc4Cl)ccnc3c2)o1
inactive: inhibition [2] 22% | inhibition [3] 2% | outcome [5] | outcome [6] | outcome [7] | outcome [8]
active: growth inhibition [1] 100% | growth inhibition [4] 100%

O=C(Nc1ccccc1Cl)c1cc2ccccc2cc1O
inactive: inhibition [2] 2% | inhibition [3] -4% | outcome [5] | outcome [6] | outcome [7] | outcome [8]
active: growth inhibition [1] 72% | growth inhibition [4] 94%

COc1ccc(Oc2ccc(Nc3ccnc4ccc(C(F)(F)F)cc34)cc2)cc1OC
inactive: growth inhibition [1] 17% | inhibition [2] -2% | inhibition [3] 2% | outcome [5] | outcome [6] | outcome [7] | outcome [8]
active: growth inhibition [4] 90%

O=C(NCCc1ccccc1)N(Cc1cccc(-c2ccc(CNCc3ccc4c(c3)OCO4)cc2)c1)C1CCN(Cc2ccccc2)CC1
inactive: inhibition [2] 11% | inhibition [3] -2% | outcome [5] | outcome [6] | outcome [7] | outcome [8]
active: growth inhibition [1] 70% | growth inhibition [4] 94%

c1ccc2c(c1)CN(CC1CC1)CC1(CCN(Cc3c[nH]c4cnccc34)CC1)O2
inactive: growth inhibition [1] 14% | inhibition [2] 30% | inhibition [3] -1% | outcome [5] | outcome [6] | outcome [7] | outcome [8]
active: growth inhibition [4] 101%

C[C@@H](N)C#Cc1cc2c(Nc3ccc(OCc4cccc(F)c4)c(Cl)c3)ncnc2s1
inactive: growth inhibition [1] 23% | inhibition [2] 17% | inhibition [3] -5% | outcome [5] | outcome [6] | outcome [7] | outcome [8]
active: growth inhibition [4] 89%

O=C(Nc1ccccc1O)c1ccc(S(=O)(=O)c2ccc(Cl)cc2)cc1
active: growth inhibition [1] 85% | growth inhibition [4] 90%
inactive: inhibition [2] 18% | inhibition [3] -7% | outcome [5] | outcome [6] | outcome [7] | outcome [8]

CC(C)Oc1ccccc1-c1csc(C(=O)NCC2CCN(Cc3ccc(C(C)(C)C)cc3)C2)c1 (stereo not drawn)
inactive: growth inhibition [1] 45% | inhibition [3] 2% | outcome [5] | outcome [6] | outcome [7] | outcome [8]
active: inhibition [2] 59% | growth inhibition [4] 90%

O=C(Nc1ccnc(N2C[C@H]3C[C@@H]2CN3Cc2cccc(O)c2)c1)c1ccc(F)cc1
inactive: growth inhibition [1] 0% | inhibition [2] 2% | inhibition [3] 4% | outcome [5] | outcome [6] | outcome [7] | outcome [8]
active: growth inhibition [4] 92%

COc1ccc2nc(-c3cc(-c4ccc(NC(=O)CN5CCOCC5)cc4)cnc3N)[nH]c2c1
active: growth inhibition [1] 72% | inhibition [2] 52% | growth inhibition [4] 100%
inactive: inhibition [3] -4% | outcome [5] | outcome [6] | outcome [7] | outcome [8]

O=C(Cc1cnc[nH]1)Nc1cccc(-c2cccc(-c3nc4ccc(F)cc4[nH]3)c2)c1
active: growth inhibition [1] 97% | growth inhibition [4] 101%
inactive: inhibition [2] 21% | inhibition [3] 2% | outcome [5] | outcome [6] | outcome [7] | outcome [8]

CCCCC1(NC(=O)[C@@H](Nc2ccc(C#N)c3ccccc23)C2CCCCC2)CCCCC1
active: growth inhibition [1] 84% | growth inhibition [4] 91%
inactive: inhibition [2] 8% | inhibition [3] 0% | outcome [5] | outcome [6] | outcome [7] | outcome [8]

Cc1noc(C)c1-c1ccc2c(Nc3ccc(Cl)cc3)c(C(N)=O)cnc2c1
inactive: inhibition [2] 9% | inhibition [3] 7% | outcome [5] | outcome [6] | outcome [7] | outcome [8]
active: growth inhibition [1] 67% | growth inhibition [4] 94%

CCc1c(C)nc(-n2nc(C)cc2NC(=O)C(CC)c2ccccc2)[nH]c1=O (stereo not drawn)
inactive: inhibition [2] 41% | inhibition [3] -1% | outcome [5] | outcome [6] | outcome [7] | outcome [8]
active: growth inhibition [1] 93% | growth inhibition [4] 97%

COc1ccc(NC(=O)Nc2cc(C)nc3ccccc23)cc1Cl
inactive: growth inhibition [1] 49% | inhibition [2] 4% | inhibition [3] -2% | outcome [5] | outcome [6] | outcome [7] | outcome [8]
active: growth inhibition [4] 104%

CSC1=NC2(CC(c3cccc(C)c3)c3cc(Cl)c(O)cc3O2)CC(C)(C)N1 (stereo not drawn)
inactive: inhibition [2] 0% | inhibition [3] 4% | outcome [5] | outcome [6] | outcome [7] | outcome [8]
active: growth inhibition [1] 73% | growth inhibition [4] 100%

O=C(Nc1ccccc1F)NC1CCN(c2ccnc(Nc3ccc(F)cc3)n2)CC1
inactive: inhibition [2] 13% | inhibition [3] -4% | outcome [5] | outcome [6] | outcome [7] | outcome [8]
active: growth inhibition [1] 63% | growth inhibition [4] 99%

CCn1c(C(C)C)cc2c3c(N)nc(N)nc3ccc21
inactive: growth inhibition [1] -2% | inhibition [3] 2% | outcome [5] | outcome [6] | outcome [7] | outcome [8]
active: inhibition [2] 67% | growth inhibition [4] 92%

NC(=O)NC(=O)C=Cc1ccco1
active: growth inhibition [4] 97%
inactive: growth inhibition [1] -3% | inhibition [2] 32% | inhibition [3] -7% | outcome [5] | outcome [6] | outcome [7] | outcome [8]
